Common to all, as to assay: NCI-60 one-dose screen, 48 h (100 = growth as untreated, 0 = no growth, -100 = all killed)
Settings in all cases: 10 µM unless noted

For experiment [1], the system named is NCI-H23 lung.
In experiment [2] the test system is NCI-H226 lung.
The test system of experiment [3] is NCI-H322M lung.
Experiment [4] deals with HOP-62 NSCLC.
For experiment [5], the system named is NCI-H460 lung.
For experiment [6], the system named is HOP-92 NSCLC.
For experiment [7], the system named is NCI-H522 lung.
For experiment [8], the system named is A549/ATCC NSCLC.
In experiment [9] the test system is 786-0 renal.
Experiment [10] relates to COLO 205 colon.
Experiment [11] deals with DU-145 prostate.
For experiment [12], the system named is K-562 leukemia.
For experiment [13], the system named is MALME-3M melanoma.
Experiment [14] relates to MDA-MB-231 breast.
The test system of experiment [15] is RXF 393 renal.
The subject of experiment [16] is SF-268 CNS.
The subject of experiment [17] is SF-295 CNS.
The test system of experiment [18] is SF-539 CNS.
Experiment [19] has as its system UACC-257 melanoma.
Experiment [20] has as its system M14 melanoma.

The panel holds about 83,000 compounds, 20% with a hit somewhere; the sample as a whole holds those more often.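 Compound tested at a single concentration for 48 hours in 96-well plates; a percent growth value below 10 was scored as active.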 Values without a mark were called inactive. Activity calls are given as the source filed them.

Turning to `Clc1ccc(-c2nc(-c3c[nH]c4ncccc34)cs2)cc1`, the growth was 35% [100 µM] in experiment [1]; 47.7% [100 µM] in experiment [2]; 61.7% [100 µM] in experiment [3]; 6.83% [100 µM] (active) in experiment [4]; 72.5% [100 µM] in [5]; -42.4% [100 µM] (active) in experiment [6]. Moreover, the growth was 71.7% [100 µM] in [7]; 55.2% [100 µM] in experiment [8]; 34.6% [100 µM] in experiment [9]; 93.2% [100 µM] in experiment [10]; 79.6% [100 µM] in experiment [11]; 100% [100 µM] in experiment [12]. Moreover, the growth in experiment [13] is 73% [100 µM]; in experiment [14] it was 31.1% [100 µM]; in experiment [15], 18.5% [100 µM]; in experiment [16], 40.9% [100 µM]; in experiment [17], 18.6% [100 µM]; in [18], 20.6% [100 µM]. Besides, the growth in experiment [19] was 105% [100 µM]; in experiment [20], 70.3% [100 µM].

As to `COc1cc(C2C3=C(COC3=O)N(CCO)c3cc4c(cc32)OCCO4)cc(OC)c1OC` (stereo not given), the growth in experiment [1] is 14.5%; in experiment [2] it was 13.5%; in experiment [3], 36.9%; in experiment [4], 15.4%; in experiment [5], 1.13% (active); in experiment [6], 26.8%. Besides, the growth was -10% (active) in experiment [7]; 11.9% in experiment [8]; 1.83% (active) in experiment [9]; -85.9% (active) in experiment [10]; -30.1% (active) in experiment [11]; 5.23% (active) in experiment [12]. The growth is 53.7% in [13]; 9.38% (active) in [14]; -8.9% (active) in experiment [15]; 26.8% in experiment [16]; -5.17% (active) in [17]; -25.4% (active) in [18]. In addition, the figures for the growth in experiment [19] and in experiment [20] were 42.5% and -28.8% (active), respectively.

Regarding `CCOc1ccc(NC(=O)c2cc(OC)c(OC)c(OC)c2)cc1`, the growth in [1] is 45.8%; in experiment [2], 68.1%; in experiment [3], 52.2%; in experiment [4], 56.2%; in experiment [5] it was 17.1%; in experiment [6], 44.1%. The growth in [7] is 42.3%; in [8] it was 46.6%; in [9] it was 32.3%; in experiment [10], 11.8%; in [11] it was 54%; in experiment [12], 17%. Besides, the growth in experiment [13] is 38.2%; in experiment [14] it was 62.7%; in experiment [15] it was 39.8%; in experiment [16], 47.6%; in experiment [17], 26.2%; in experiment [18] it was 23.5%. The growth was 50.1% in [19] and 16.5% in experiment [20].

Consider `N=C(N)c1ccc(-c2ccc(-c3ccc(Cl)cc3Cl)s2)cc1F`, for which the growth is 18.9% in experiment [1]; 93.2% in experiment [2]; -43.8% (active) in [3]; -0.426% (active) in experiment [4]; -72.4% (active) in [5]; 43% in experiment [6]. Further, the growth in [7] is -44.2% (active); in [8], -55.8% (active); in [9], -78.8% (active); in [10], -47.2% (active); in experiment [11], -82.4% (active); in experiment [12] it was -22.6% (active). Moreover, the growth in experiment [13] was -2.93% (active); in experiment [14] it was -79.5% (active); in [15] it was 50.1%; in [16] it was 1.95% (active); in experiment [17], -79.5% (active); in [18] it was -95.4% (active). Further, the growth in experiment [19] is 18.6%; in experiment [20], -15.1% (active).

On to `CCOC(=O)C1CCN(c2ccc(N3C[C@@H](CNCc4ccc(C(=N)N)cc4)OC3=O)cc2)CC1`, for which the growth in [1] was 97.9%; in experiment [2], 97.2%; in experiment [3] it was 103%; in experiment [4] it was 97.5%; in experiment [5] it was 103%; in [6], 90.8%. The growth is 92.6% in [7]; 104% in experiment [8]; 100% in experiment [9]; 103% in [10]; 98.6% in [11]; 99.3% in [12]. For the same compound, the growth was 83.1% in experiment [13]; 99.8% in experiment [14]; 99.7% in [15]; 100% in experiment [16]; 101% in experiment [17]; 94.4% in [18]. The growth in experiment [19] was 102%; in [20], 94.7%.

In the case of `Cc1nn(-c2ccccc2)c(N2CCCCC2)c1/C=N/NC(=O)Cn1c(=O)sc2ccccc21`, the growth in [1] is 82.6%; in experiment [2], 92.8%; in experiment [3], 76.3%; in experiment [4], 77.3%; in [5], 81.5%; in experiment [6] it was 65.6%. In addition, the growth in [7] was 64.9%; in experiment [8] it was 66%; in experiment [9], 97.2%; in experiment [10], 88.2%; in [11], 95.8%; in experiment [12] it was 43.4%. Also, the growth in experiment [13] was 101%; in [14] it was 79%; in [15] it was 89.9%; in experiment [16], 79.2%; in experiment [17] it was 56.7%; in [18] it was 92.2%. Besides, the growth in [19] is 95.2%; in experiment [20], 72.2%.

As for `Cc1nc2sc(C(=O)Nc3ccccc3)c(N)c2cc1C(=O)/C=C/c1ccccc1`, the growth was 10.9% in experiment [1]; 5.17% (active) in [2]; 10.7% in experiment [3]; -26.2% (active) in experiment [4]; -71% (active) in [5]; 6.29% (active) in experiment [6]. The growth in experiment [7] was -42.5% (active); in experiment [8], 13.2%; in experiment [9] it was -57.2% (active); in [10], 14.2%; in [11], 1.91% (active); in experiment [12] it was 12%. Moreover, the growth in experiment [13] is 50.1%; in experiment [14], -9.1% (active); in experiment [15], -74.8% (active); in [16] it was 0.182% (active); in experiment [17], 18.1%; in [18], -27% (active). Moreover, the growth is 54.2% in [19] and 11.1% in experiment [20].

The record behind these values is PubChem BioAssay (NCI).
